Data taken from PubChem BioAssay AID449762 (Southern Research Specialized Biocontainment Screening …, 2010).
Out of some 330,000 compounds screened, about 1,900 (0.58%) were called active. Another 4% or so got no clear call; they are omitted. The list is a sample of the results. Results with a measured potency or affinity are listed apart. A number with no mark means an inactive call. Cut-off read from the data, not from the text of the source: inconclusive = inhibition above about 70% without an active follow-up result; inactive = below that.

Test: M. tuberculosis growth inhibition, HTS (AID 449762);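 note: bacterial growth assessed after seven days of incubation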
Conditions: M. tuberculosis H37Rv growth inhibition, 7H9 media; at 25 µM; hits give high values

Row | SMILES | inhibition [%]
1 | CCCCn1c(=O)[nH]c(=O)c2c1nc(-c1ccsc1)n2Cc1ccccc1 | 7.19
2 | CC(C)c1nnc2n1N=C(c1ccc(Cl)cc1)CS2 | 45.3
3 | CCC(=O)Nc1ccc(C2=Nn3c(nnc3C(C)C)SC2)cc1 | 9.12
4 | Cc1ccc(CN2CCSc3ccc(C(=O)NCC4CCCO4)cc32)cc1 (stereo unspecified) | -1.08
5 | Nc1ccc(Nc2ccc([N+](=O)[O-])cc2[N+](=O)[O-])cc1 | 4.35
6 | Nc1cc([N+](=O)[O-])ccc1Nc1ccccc1 | 2.95
7 | COc1ccc2sc(-c3ccc(S(C)(=O)=O)cc3)c(C(=O)NCCc3c[nH]c4ccccc34)c2c1 | 0.16
8 | CN1C(=O)N(C)C(=O)C2(Cc3cc(N)ccc3N3CCN(c4ccccc4F)CC32)C1=O (stereo unspecified) | -0.78
9 | Cc1ccc(C(=O)NC(=S)N(C)C2CCCCC2)cc1 | 62.7
10 | CN(C(=S)NC(=O)c1ccccc1)C1CCCCC1 | 60.5
11 | O=C(NCc1ccc2c(c1)OCO2)C1CCC(CNS(=O)(=O)c2ccc(Cl)cc2)CC1 (stereo unspecified) | -12
12 | O=C(CN1C(=O)NC2(CCCC2)C1=O)N1CCN(S(=O)(=O)c2ccc(Cl)c(C(F)(F)F)c2)CC1 | -1.26
13 | CC1CCCC(C)N1/N=C/c1cccc(Br)c1 (stereo unspecified) | 2.02
14 | Brc1ccc2[nH]cc(/C=N/N3CCCCC3)c2c1 | -3.65
15 | CCCCNS(=O)(=O)c1ccc(OC)c2ncccc12 | -7.49
16 | COc1cc(NC(=O)c2ccc3snnc3c2)cc(OC)c1 | -2.63
17 | C[C@H](NC(=O)c1cc2c(cn1)[nH]c1ccccc12)C(=O)O | 61.1
18 | COC(=O)[C@H](C)NC(=O)c1cc2c(cn1)[nH]c1ccccc12 | 25.1
19 | Cc1cc(C)c2nc(-c3ccccn3)cc(C(=O)NCCc3ccc(S(N)(=O)=O)cc3)c2c1 | 2.93
20 | O=C(CSC1=NC(=O)C(c2ccccc2)C(=O)N1)Nc1cccc(Cl)c1 (stereo unspecified) | -1.6
21 | NS(=O)(=O)c1ccc(NC(=O)CSC2=NC(=O)C(c3ccccc3)C(=O)N2)cc1 (stereo unspecified) | -4.16

Row | SMILES | inhibition [%]
22 | CC1CC(NC(=O)CC#N)CC(C)(C)C1 (stereo unspecified) | -2.07
23 | CCNC(=O)CC1C(=O)N(c2ccc(C)cc2)C(=O)N1CCc1sccc1C (stereo unspecified) | -0.52
24 | COc1ccc(OC)c(N(CC(=O)Nc2ccccc2)S(=O)(=O)c2ccccc2)c1 | -0.48
25 | CC1(C(=O)O)CCCC2(C)c3cc(O)ccc3CCC12 (stereo unspecified) | -4.51
26 | CC(C)(O)c1ccc2c(c1)CCC1C(C)(C(=O)O)CCCC21C (stereo unspecified) | -2.51
27 | Cc1cc(CN(C)C(=O)C2CCC(=O)N(CCc3ccccc3)C2)n[nH]1 (stereo unspecified) | 8.05
28 | CC(=O)Nc1ccc(SC(C)C(=O)NC(N)=O)cc1 (stereo unspecified) | -6.23
29 | NC1=NC[C@@H](Cc2ccc(O)cc2)N1CCc1cccc2ccccc12 | 7.62
30 | NC1=NC[C@H](Cc2ccc(O)cc2)N1CCc1cccc(F)c1 | -2.28
31 | Cc1cc(=O)oc2cc(OCC(=O)N3CCCC3)ccc12 | -4.87
32 | COc1ccccc1CCC(=O)NNC(=O)c1cccs1 | -0.29
33 | CCCCCCCCCCOC(=O)Cn1c(COc2ccccc2OC)[n+](C)c2ccccc21 | 54.7
34 | CCCCCCCCCCOC(=O)Cn1c(COc2ccccc2)[n+](C)c2ccccc21 | 49.6
35 | COc1ccc([C@H]2CC(=O)C=C(c3ccc(Br)c4ccccc34)C2)cc1 | 67.8
36 | COc1ccc([C@H]2CC(=O)C=C(c3cc4ccccc4c4ccccc34)C2)cc1 | -1.17
37 | COc1ccc(-c2[nH]ncc2CN2CCCOc3c(cccc3OC)C2)c(OC)c1 | 9.33
38 | O=C1CCCN1CCC(=O)N1CCCC(Nc2ccc(F)cc2)C1 (stereo unspecified) | -9.8
39 | OC(CN1CCN(c2ccccc2Cl)CC1)c1ccccc1 (stereo unspecified) | 2.61
40 | C/C(CC(=O)Nc1cc(Cl)ccc1C)=N\NC(N)=O | 4.8
41 | CC(=O)Nc1ccc(NC(=O)C/C(C)=N/NC(N)=S)cc1 | 3.29
42 | COc1ccc(C2(c3ccc(OC)cc3)NC(=O)N(CC(=O)Nc3ccc(C(=O)N(C)C)cc3)C2=O)cc1 | -1.84

Row | SMILES | inhibition [%]
43 | CCN=c1scc(-c2ccco2)n1/N=C/c1ccc(O)cc1 | 28.5
44 | CC(C)N=c1scc(-c2ccco2)n1/N=C/c1ccc(O)c(O)c1 | 9.93
45 | COc1ccc(S(=O)(=O)Nc2ccccc2N2CCOCC2)cc1OC | 3.88
46 | CC(Nc1cc(C)cc(C)c1)=[N+](C)CCNS(=O)(=O)c1ccc(Cl)cc1 | -13.9
47 | Cc1ccc(-c2nsc3c(N4CCC(C(N)=O)CC4)ncnc23)cc1 | -5.48
48 | O=c1c(C=NCc2ccccc2)c(NCc2ccccc2)nc2ccccn12 | 11.6
49 | COC(=O)CSc1nc2ccccc2o1 | 20
50 | COc1ccc(C(=O)N/C(N)=N/c2nc3ccccc3o2)cc1 | 43
51 | O=C(O)c1ccc(NS(=O)(=O)c2ccc3c(c2)OCCCO3)cc1 | 5.48
52 | COc1ccc(N(CC(=O)NC2CCCCCC2)S(=O)(=O)c2ccccc2)cc1Cl | 11.1
53 | O=[N+]([O-])c1ccc(Cl)c(-c2ccc(/C=N/n3cnnc3)o2)c1 | -1.71
54 | O=[N+]([O-])c1cc(-c2ccc(/C=N/n3cnnc3)o2)ccc1Cl | 16.1
55 | C/C=C1\COC(C(=O)NCCCN2CCCC2=O)(C(F)(F)F)C=C1C=C(C)C (stereo unspecified) | 2.64
56 | CN(C(=O)CSC1=Nc2ccccc2C2=NC(c3ccccc3)C(=O)N12)C1CCCCC1 (stereo unspecified) | -5.75
57 | NC(=O)CSC1=Nc2ccccc2C2=NC(c3ccccc3)C(=O)N12 (stereo unspecified) | 4.02
58 | CCOC(=O)Cn1nnc(-c2ccccc2)n1 | -9.53
59 | CCn1c(-c2ccccc2)ccc(C#N)c1=O | -2.43
60 | CCOC(=O)Cn1c(-c2ccccc2)cc(SC)c(C#N)c1=O | 13.1
61 | NC(=O)Cn1nc(-c2ccccc2)nc1-c1ccccc1 | -2.98
